Screens: PubChem, National Center for Advancing Translational Sciences (NCATS)
Pol iota inh: DNA polymerase iota (human) inhibition. Q9UNA4. Pol iota fluorescent replication assay, 10 min. Potency, µM (top dose mostly 115 µM), without a hit: top-dose activity, negative = inhibition, usual class: inhibitors. actives 1% (n = 390,000)
Target sequence (Q9UNA4 whole entry, looked up): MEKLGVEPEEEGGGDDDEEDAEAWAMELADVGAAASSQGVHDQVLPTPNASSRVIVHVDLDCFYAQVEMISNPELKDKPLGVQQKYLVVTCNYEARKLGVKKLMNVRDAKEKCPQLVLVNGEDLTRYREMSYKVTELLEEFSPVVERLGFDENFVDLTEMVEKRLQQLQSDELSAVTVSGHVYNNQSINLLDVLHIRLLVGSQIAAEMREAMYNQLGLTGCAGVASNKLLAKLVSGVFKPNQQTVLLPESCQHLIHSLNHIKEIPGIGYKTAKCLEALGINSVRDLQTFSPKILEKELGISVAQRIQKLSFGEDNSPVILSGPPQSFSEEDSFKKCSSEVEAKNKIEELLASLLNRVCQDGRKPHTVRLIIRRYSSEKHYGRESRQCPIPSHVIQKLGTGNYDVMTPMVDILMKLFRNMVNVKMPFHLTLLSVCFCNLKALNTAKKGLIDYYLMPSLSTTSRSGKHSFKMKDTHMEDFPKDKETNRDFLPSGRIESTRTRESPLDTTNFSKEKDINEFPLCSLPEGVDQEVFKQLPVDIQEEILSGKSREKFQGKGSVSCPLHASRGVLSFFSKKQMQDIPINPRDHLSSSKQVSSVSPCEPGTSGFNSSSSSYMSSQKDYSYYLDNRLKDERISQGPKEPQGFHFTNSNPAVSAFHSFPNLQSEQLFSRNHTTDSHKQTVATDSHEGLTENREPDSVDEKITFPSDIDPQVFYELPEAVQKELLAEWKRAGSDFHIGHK
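Fluorescent replication assay read twice, at 0 min and 10 min after adding 50 nM (final) substrate. Enzyme (10 nM) and compounds were first incubated 15 min at room temperature; enzyme-free buffer wells were negative controls.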
Pol kappa inh-1: DNA polymerase kappa (human) inhibition; Q9UBT6; purified Pol kappa, fluorescent DNA synthesis assay, 10 min; Potency, µM (series often up to 107 µM), inactives show top-dose activity, negative = inhibition, hits mostly inhibitors; actives 0.53% (n = 400,000); AID 588579; also: % is scaled to controls: 0 for no effect and ±100 for the full control effect
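Activity was followed as the change in fluorescence between reads at 0 and 10 min after starting the reaction with 50 nM substrate. Beforehand, 10 nM polymerase had been preincubated with compound for 15 min at room temperature.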
Pol eta inh-1: DNA polymerase eta (human) inhibition | Q9Y253 | recombinant Pol eta, fluorescent DNA replication assay | Potency, µM (titrated, usually from 114 µM), without a hit: at the highest dose activity change, negative = inhibition, actives largely listed as inhibitors | actives 1.2% (n = 390,000) | AID 588591; also: % is scaled to controls: 0 for no effect and ±100 for the full control effect
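Pol eta at 10 nM preincubated with compounds 15 min at room temperature; reaction started with fluorescent substrate (50 nM final) and read kinetically at 0 and 10 min.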
POLB inh: blocks human DNA polymerase beta activity. P06746. Pol beta primer extension/strand displacement, fluorescence kinetic. Potency, µM (titrated, usually from 114 µM), for the others: at the highest dose activity change, negative = inhibition, actives largely listed as inhibitors. actives 1.3% (n = 340,000); also: % is scaled to controls: 0 for no effect and ±100 for the full control effect
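Kinetic readout of DNA synthesis with strand displacement by Pol beta. Compound and 10 nM enzyme sit 15 min at room temperature; 50 nM substrate starts the reaction, read immediately and at 10 min.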
WRN inhibitor: blocks human WRN helicase; Q14191; WRN helicase unwinding, fluorescent forked duplex, kinetic; Potency, µM (highest dose often 114 µM), for inactives: at the highest dose activity change, negative = inhibition, hits mostly inhibitors; actives 0.46% (n = 360,000); AID 651768; also: % is scaled to controls: 0 for no effect and ±100 for the full control effect; nearly all actives have a fitted effect of over 55% in size
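Fluorescence dequenching readout, ex 525 nm/em 598 nm, kinetic mode: forked duplex DNA (100 nM final) with adjacent fluorophore and quencher unwound by WRN (20 nM final) with 2 mM ATP. Compound preincubation 15 min, room temperature.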
FEN1 inh-1: blocks human flap endonuclease 1; P39748; Recombinant FEN1 flap cleavage, fluorescence, 15 min; Potency, µM (highest dose often 114 µM), without a hit: top-dose activity change, negative = inhibition, most hits filed as inhibitors; actives 0.35% (n = 390,000); AID 588795; also: % is scaled to controls: 0 for no effect and ±100 for the full control effect; nearly all actives have a fitted effect of over 65% in size
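Concentration–response screening of FEN1 (10 nM): 15 min compound preincubation at room temperature, reaction started with 50 nM substrate and read at 0 and 15 min. Corrected, normalized data were fitted by a four-parameter Hill equation.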
PGK validate: validation of Trypanosoma brucei phosphoglycerate kinase inhibitors. Potency, µM (top dose mostly 57.5 µM), for the others: at the highest dose activity change, negative = inhibition, hits mostly inhibitors. AID 686980. TbPGK coupled GAPDH assay, Kinase-Glo luminescence. actives 79% (n = 500). shares compounds with Pol kappa inh-1; also: % is scaled to controls: 0 for no effect and ±100 for the full control effect; nearly all actives have a fitted effect of over 65% in size
POLI cherry-pick: Human Pol iota inhibitor confirmatory assay; shares compounds with Pol kappa inh-1; Potency, µM, actives largely listed as inhibitors; Pol iota primer extension, TAMRA/BHQ fluorescence; actives 77% (n = 1,500); AID 720496
Pol kappa inh-2: Pol kappa (human) inhibition, cherry-pick confirmation; shares compounds with Pol eta inh-1; Potency, µM, most hits filed as inhibitors; actives 76% (n = 920); purified Pol-kappa, fluorescent strand-displacement substrate
Pol eta inh-2: Pol eta (human) inhibition, cherry-pick confirmation | shares compounds with Pol eta inh-1 | actives 64% (n = 2,600) | Potency, µM, usual class: inhibitors | AID 720502 | Pol eta primer extension, TAMRA/BHQ fluorescence, 10 min
FEN1 inh-2: FEN1 inhibition, cherry-pick retest; shares compounds with FEN1 inh-1; FEN1 flap cleavage, TAMRA/BHQ2 fluorogenic DNA substrate; Potency, µM, usual class: inhibitors; actives 79% (n = 880); also: nearly all actives have a fitted effect of over 60% in size
An asterisk follows results filed as active; u = inconclusive; x = not tested or not shown; [ ] = remark or other dose. Hits are enriched below; roughly 2.4% of the tested compounds scored in any of these assays. Calls follow the shape of the dose curve; as a rule, active = well fitted curve in the direction sought with a large enough effect; inconclusive = small, poorly fitted or top-dose-only effect, or another doubt; inactive = no such curve, though single readings can be large; an effect the other way counts as inactive or inconclusive. Potency is read from the fitted curve at half-maximal effect.

SMILES | Pol iota inh | Pol kappa inh-1 | Pol eta inh-1 | POLB inh | WRN inhibitor | FEN1 inh-1 | POLI cherry-pick | Pol eta inh-2 | FEN1 inh-2 | others
O=c1c(O)cccc2cc(O)c(O)c(O)c12 | u | 0.89µM* | -98% | 0.16µM* | 4µM* | u | 27* | 19* | 24* | PGK validate=0.26µM*;Pol kappa inh-2=24*
O=C(CCCCCn1c(SCc2ccncc2)nc2ccccc2c1=O)NCc1ccco1 | 14µM* | u | 79µM* | 40µM* | u | -4% | 47* | 76* | x
O=C(Nc1ccc2nc(SCC(=O)N3CCCc4ccccc43)sc2c1)c1ccccc1 | u | u | -3% | u | x | u | x | x | x
O=C(NC1(C(F)(F)F)NC(=O)N(CCc2ccccc2)C1=O)c1ccccc1Cl (stereo not drawn) | -17% | -15% | -13% | 27% | x | -24% | x | x | x
Cc1cc(C)n2nc(SCC(=O)Nc3ccccc3)nc2n1 | u | -4% | -6% | 2% | -7% | 15% | x | x | x
CCCCC/C=C\C\C=C/C=C/C=C/[C@@H](SC[C@H](N)C(=O)O)[C@@H](O)CCCC(=O)O | x | 0%[19.4 µM] | x | x | x | x | x | x | x
O=c1[nH]c(Nc2ccccn2)cc2ccccc12 | u | -5% | u | x | -5% | -8% | x | x | x
Cc1ccc(NC(=O)CN2C(=O)N/C(=C\c3cccn3-c3cccc(-c4nn[nH]n4)c3)C2=O)cc1 | x | x | x | x | x | x | 27* | 76* | 67* | Pol kappa inh-2=21*
Cc1nn(CCC(=O)O)c2nc(-c3cccnc3)cc(C(F)(F)F)c12 | -10% | 4% | -9% | -1% | -12% | 4% | x | x | x
CN1C(=O)c2cccc3c(Cl)ccc(c23)C1=O | 12% | 1% | 5% | 0% | 1%[57.1 µM] | -3% | x | x | x
Nc1ccc(/C=C/c2cc(Cl)nc3ccccc23)cc1 | 7% | 3% | x | x | x | u | x | x | x
Cc1ccc(N2C(=O)c3ccccc3C2C(=O)c2ccc(O)cc2O)cc1 (stereo not drawn) | 11µM* | 11µM* | 79µM* | 35µM* | u | 40µM* | 19* | 30* | 34*
N#CCCn1c(=O)c(-c2ccccc2)nc2cnc(Oc3ccccc3)nc21 | x | -1%[60.1 µM] | x | x | x | x | x | x | x
COc1cc(NC(=O)COc2ccccc2[N+](=O)[O-])ccc1NC(=O)c1cccs1 | u | -4% | u | u | -24% | -6% | x | x | x
O=c1[nH]c(/C=C/c2ccccc2)c([N+](=O)[O-])c(=O)[nH]1 | u | -6% | u | u | -26% | -5% | x | x | x
O=C(O)c1cccc(Nc2c3ccccc3nc3ccccc23)c1 | 36% | -21% | -16% | 1% | -8% | -21% | x | x | x
COc1cc(/C=C/C=C2/CC/C(=C/C=C/c3ccc(O)c(OC)c3)C2=O)ccc1O | 3.5µM* | 14µM* | 5µM* | x | 40µM* | 40µM* | 21* | 15* | 43*
COc1cc2c(cc1OC)C(=O)C(Br)CC2 (stereo not drawn) | x | x | 20µM* | x | 50µM* | x | 67* | u | x
O=c1[nH]c(=S)[nH]c2c1C(c1ccc(Br)cc1)c1c([nH]c(=S)[nH]c1=O)O2 | 1µM* | 4µM* | 2.2µM* | 13µM* | 14µM* | 18µM* | 2.7* | 1.7* | 2.1*
Cc1ccc(NC(=O)c2oc3ccccc3c2NC(=O)c2ccc(F)c(F)c2)cc1 | 21% | -1% | -30% | 17% | x | 20% | x | x | x
COc1cc(-c2cc(=O)c3c(O)c(OC)c(OC)c(O)c3o2)ccc1O | u | 25µM* | 7.1µM* | 7.1µM* | u | u | 7.5* | 27* | 34*
O=C(O)C(Cc1ccccc1)N1C(=O)/C(=C/C=C/c2ccco2)SC1=S (stereo not drawn) | 1.1µM* | 3.2µM* | 1.4µM* | 1.6µM* | 10µM* | 11µM* | 3* | 3.4* | 27* | PGK validate=5.8µM*
CN(C)c1ccc(N=Nc2ccc(C(=O)O)cc2)cc1 | 11µM* | 32µM* | 3.5µM* | 10µM* | u | u | 21* | 4.3* | 38*
O=C(Nc1cccc2ccccc12)c1ccc([N+](=O)[O-])o1 | u | 2% | 15% | 3% | 8% | -2% | x | x | x
CN(C)CCNc1ccc2ncn3c4ccc(O)cc4c(=O)c1c23 | 79µM* | 22µM* | u | x | u | 8.9µM* | 12* | x | 4.8* | Pol kappa inh-2=9.5*
CN(C)/[N+]([O-])=N/Oc1ccc([N+](=O)[O-])cn1 | 31% | 7% | x | x | x | 2% | x | x | x
Cc1ccc(NC(=O)CN2C(=O)N/C(=C\c3cccn3-c3ccc(C(=O)NC#N)cc3)C2=O)cc1 | x | x | x | x | x | x | 38* | 43* | 30*
O=C(COC(=O)c1c2c(nc3ccccc13)CCCC2)c1cccs1 | -14% | -4% | -5% | 18% | -18% | -20% | x | x | x
Cc1cc(C)n2nc(C(=O)N/N=C/c3c4ccccc4cc4ccccc34)nc2n1 | -1% | -16% | u | u | u | 45µM* | 67* | u | u
O=c1c(=O)n(O)c2ccccc2n1O | -26% | 1% | -6% | 9% | 3% | 0.79µM* | u | x | 1.3*
